In PubChem BioAssay (NCATS):
Inconclusive results are not listed. A call without a number means that no potency is given here. Calls of active or inactive are those of the source. The call rests on the fitted dose curve; in most records, active means well fitted curve in the direction sought with a large enough effect; inconclusive means small, poorly fitted or top-dose-only effect, or another doubt; inactive means no such curve, though single readings can be large; an effect the other way counts as inactive or inconclusive.

Legend:
Furin (Homo sapiens) = Furin (Homo sapiens) (UniProt P09958); assay: Furin counterscreen qHTS for Zika virus inhibitors (AID 1347149); further: nearly all actives have a fitted effect of over 70% in size; further: potency means the concentration at half of the fitted maximal effect
How it was run: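 Counterscreen measures cleavage of 2 microM BOC-RVRR-AMC, below its ~15 microM Km, by 5 nM full-length human furin at pH 7.0 after a 15-min compound preincubation. Inhibition derives from the 15-min fluorescence increase at 37C.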

[1] = Confirmatory screen GU Rhodamine qHTS for Zika virus inhibitors qHTS (AID 1347157); further: nearly all actives have a fitted effect of over 70% in size; further: potency means the concentration at half of the fitted maximal effect
How it was run: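 Compounds, tested up to 114 microM, were incubated for 15 minutes with 25 nM unlinked NS2B-NS3 protease at pH 8.0. Cleavage of 1.5 microM Rhodamine110 substrate was then followed by fluorescence for 15 minutes.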

[2] = ZIKV-mCherry secondary qHTS for Zika virus inhibitors (AID 1347158); further: top concentration of the series differs between compounds
How it was run: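 This orthogonal imaging screen measured ZIKV-mCherry infection of Vero cells exposed to compound, MOI 1, 48-72 h. Percent infection came from segmented nuclei scored mCherry-positive above 3 SD of negative controls.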

[3] = system: Zika virus NS2B-NS3 protease (linked); assay: 384 well plate NINDS AMC confirmatory qHTS for Zika virus inhibitors (AID 1347163); further: potency means the concentration at half of the fitted maximal effect; nearly all actives have a fitted effect of over 50% in size
How it was run: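 Enzyme (5, 30 or 60 nM final) first met test compounds for ~15 min. The AMC-tagged peptide Ac-VKTGKR-AMC followed at 30 microM. Fluorescence was then recorded at 25 min and scaled against no-enzyme and no-inhibitor wells.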

[4] = system: Zika virus NS2B-NS3 protease (linked construct); assay: 384 well plate NINDS Rhodamine confirmatory qHTS for Zika virus inhibitors (AID 1347164);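 further: fluorescence from protease cleavage of Ac-LKRR-rhodamine 110 substrate; potency means the concentration at half of the fitted maximal effect; nearly all actives have a fitted effect of over 65% in size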
How it was run: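 Linked NS2B-NS3 protease (final 5, 30 or 60 nM) preincubated ~15 minutes with compounds, then 10 microM Ac-LKRR-Rhodamine 110 added. Fluorescence (485/538 nm) read after 25 minutes at room temperature, normalized to no-enzyme and no-inhibitor controls.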

[5] = Tertiary RLuc qRT-PCR qHTS assay for Zika virus inhibitors (AID 1347169); further: top concentration of the series differs between compounds; nearly all actives have a fitted effect of over 55% in size
How it was run: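 Vero cells (1,000/well) infected with recombinant ZIKV-RLuc (Cambodian) at MOI 1-2 after compound addition, 48-72 hrs at 37 degrees C. Live-cell Renilla luciferase substrate added; luminescence read after 1-1.5 hrs.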

[6] = Confirmatory screen NINDS Rhodamine qHTS for Zika virus inhibitors (AID 1347161); further: nearly all actives have a fitted effect of over 60% in size; further: potency means the concentration at half of the fitted maximal effect
How it was run: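 Purified NS2B-NS3 protease with the NS2B hydrophilic domain joined by a flexible linker (25 nM) in 10 mM Tris-HCl pH 8.0, 0.01% Tween 20, preincubated 15 min at RT with compound; Rhodamine110 peptide substrate 1.5 µM; fluorescence change over 15 min; 4-parameter Hill fit.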

[7] = target: Calcium and integrin-binding protein 1 (Homo sapiens) (UniProt Q99828); assay: Primary qHTS for Identification of Calcium Integrin Binding Protein 1 (CIB1) Competitor (AID 1508620);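 further: GST tagged CIB1 binding a fluorescein labelled alphaIIb integrin peptide tracer; top concentration of the series differs between compounds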
How it was run: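 Fluorescence polarization competition: GST-tagged CIB1 (1 uM final) preincubated with compound 15 min at room temperature, then FITC-labelled alphaIIb peptide (100 nM final) added. After 15 min at room temperature, polarization read at Ex 480/Em 540.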

Chain of Calcium and integrin-binding protein 1 (Homo sapiens) (Q99828 whole entry, looked up): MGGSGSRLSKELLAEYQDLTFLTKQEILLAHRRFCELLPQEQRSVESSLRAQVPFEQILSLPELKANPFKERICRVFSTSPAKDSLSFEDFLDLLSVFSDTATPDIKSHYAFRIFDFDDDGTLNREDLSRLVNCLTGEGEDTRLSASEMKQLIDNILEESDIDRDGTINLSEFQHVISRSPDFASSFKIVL
Chain of Furin (Homo sapiens) (P09958 whole entry, looked up): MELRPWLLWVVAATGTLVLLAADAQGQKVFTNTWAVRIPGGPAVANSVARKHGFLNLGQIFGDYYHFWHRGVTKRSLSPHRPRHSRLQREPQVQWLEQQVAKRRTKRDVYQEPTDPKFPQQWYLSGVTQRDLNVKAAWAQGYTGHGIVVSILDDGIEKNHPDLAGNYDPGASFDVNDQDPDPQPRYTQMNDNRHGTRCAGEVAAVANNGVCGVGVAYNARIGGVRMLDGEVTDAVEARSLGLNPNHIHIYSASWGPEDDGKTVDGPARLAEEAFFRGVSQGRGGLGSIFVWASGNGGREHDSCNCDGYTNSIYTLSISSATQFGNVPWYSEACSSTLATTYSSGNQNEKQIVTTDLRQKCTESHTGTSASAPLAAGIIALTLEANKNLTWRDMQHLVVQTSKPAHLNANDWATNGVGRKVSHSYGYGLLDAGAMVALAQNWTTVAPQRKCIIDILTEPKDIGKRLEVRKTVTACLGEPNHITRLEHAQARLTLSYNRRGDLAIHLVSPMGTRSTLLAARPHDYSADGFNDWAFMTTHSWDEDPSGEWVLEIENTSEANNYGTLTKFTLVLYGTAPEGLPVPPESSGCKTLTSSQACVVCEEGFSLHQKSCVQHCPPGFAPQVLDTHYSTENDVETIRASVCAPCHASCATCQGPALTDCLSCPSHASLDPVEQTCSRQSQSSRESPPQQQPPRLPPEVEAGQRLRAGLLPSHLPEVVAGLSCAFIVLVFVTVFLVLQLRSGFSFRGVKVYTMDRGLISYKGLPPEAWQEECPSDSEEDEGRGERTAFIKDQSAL

| SMILES | Potency (Furin (Homo sapiens)) | Potency [1] | Potency [2] | Potency [3] | Potency [4] | Potency [5] | Potency [6] | outcome [7] |
| --- | --- | --- | --- | --- | --- | --- | --- | --- |
| O=C(O)c1cc(-n2c(/C=C\c3ccc(F)cc3)nc3ccccc3c2=O)ccc1Cl | inactive | 39.8 µM (active) | inactive | 200 µM (active) | 141 µM (active) | inactive |  |  |
| COc1ccc(S(=O)(=O)c2c(Nc3c(C)cccc3C)sc(C(=O)c3ccc4c(c3)OCO4)c2N)cc1 | 23.5 µM (active) | inactive |  |  |  |  | inactive |  |
| O=C(CNC(=O)c1ccccc1)OC(C(=O)Nc1cc(C(F)(F)F)ccc1Cl)c1ccccc1 (stereo not given) | inactive | inactive |  |  |  | inactive | inactive |  |
| O=C(Nc1ccccc1)c1ccc2c(O)c(S(=O)(=O)c3ccc(Cl)cc3)c(=O)[nH]c2c1 | inactive | 22.4 µM (active) | inactive | 398 µM (active) |  | inactive | 14.1 µM (active) |  |
| O=C(Nc1cccc(C(=O)OCc2cc(=O)n3nc(C4CC4)sc3n2)c1)c1cccc(F)c1 | 41.8 µM (active) | 50.1 µM (active) |  |  | 17.8 µM (active) | inactive | 25.1 µM (active) |  |
| O=C(O)c1ccc(NS(=O)(=O)c2ccc(Cl)c(C(=O)Nc3ccccc3)c2)cc1 | inactive | inactive |  |  |  | inactive | inactive |  |
| O=C(Nc1cccc(C(=O)OCc2cc(=O)n3c4c(sc3n2)CCCC4)c1)c1ccc(Cl)cc1 | 52.7 µM (active) | inactive |  |  |  | inactive | inactive |  |
| COc1ccc(C(=O)Nc2cccc(C(=O)OCc3cc(=O)n4c5c(sc4n3)CCCC5)c2)cc1 | 66.3 µM (active) | inactive |  |  |  | inactive |  |  |
| CCOC(=O)c1c(-c2ccc(C)cc2)csc1NC(=O)c1cc(-c2ccc(Cl)cc2)on1 | inactive | inactive |  |  |  | inactive | inactive |  |
| O=c1oc2ccc3ccccc3c2cc1-c1nnc(Nc2ccc(Cl)cc2Cl)s1 | inactive | inactive |  |  |  | inactive | inactive |  |
| COC(=O)c1ccc(C(=O)Nc2ccc(-c3nc4cc(NC(=O)c5ccc(C(=O)OC)cc5)ccc4o3)cc2)cc1 | inactive | inactive |  |  |  | inactive | inactive |  |
| O=C(OCC#CCSc1nnc(-c2cccc3ccccc23)o1)c1ccc(OC(F)(F)F)cc1 | 46.9 µM (active) | inactive |  |  |  | inactive | inactive | inactive |
| CC(C)c1nn2c(=O)cc(COC(=O)c3cccc(NC(=O)c4ccccc4F)c3)nc2s1 | inactive | inactive |  |  |  | inactive | inactive |  |
| O=C(OCC#CCSc1nnc(-c2ccccc2F)o1)c1ccc(F)cc1 | inactive | inactive |  |  |  | inactive | inactive | inactive |
| O=C(OCC#CCSc1nnc(-c2cccc3ccccc23)o1)c1ccc(F)cc1F | 46.9 µM (active) | inactive |  |  |  | inactive | inactive | inactive |
| N#C/C(=C\c1ccc(Cl)cc1)c1nc(-c2cc3c(ccc4ccccc43)oc2=O)cs1 | inactive | inactive |  |  |  | inactive | inactive |  |
| O=C(OCC#CCSc1nnc(-c2cccc3ccccc23)o1)c1sc2ccccc2c1Cl | 46.9 µM (active) | inactive |  |  |  | inactive | inactive | inactive |
| O=c1oc2ccccc2cc1-c1nnc(Nc2ccc(Cl)cc2Cl)s1 | inactive | 31.6 µM (active) |  | 50.1 µM (active) |  | inactive |  |  |
| Cc1cn2c(=O)cc(COC(=O)c3ccc(NC(=O)c4ccc(C(C)(C)C)cc4)cc3)nc2s1 | 46.9 µM (active) | inactive |  |  |  | inactive | inactive |  |
| COC(=O)c1c(NC(=O)c2cc3nc(-c4ccc(Br)cc4)cc(C(F)(F)F)n3n2)sc2c1CCCC2 | inactive | inactive |  |  |  | inactive | inactive |  |
| COc1ccc(S(=O)(=O)c2c(Nc3cccc(Cl)c3)sc(C(=O)c3ccccc3)c2N)cc1 | 52.7 µM (active) | inactive |  |  |  | inactive | inactive |  |
| O=C(OCC#CCSc1nnc(-c2cccc3ccccc23)o1)c1cc(F)c(F)c(F)c1 | 46.9 µM (active) | inactive |  |  |  | inactive | inactive | inactive |
| CC(C)c1nn2c(=O)cc(COC(=O)c3ccc(NC(=O)c4cccs4)cc3)nc2s1 | inactive | inactive |  |  |  | inactive | inactive |  |
